From the supplement of paper PMC6555819

Tests used:
Assay in all cases: PBM binding z-score (relative to random genomic background probes); higher = stronger binding; sequences stand for … in GC…GCGATTGACAGCGTAGAATGAAGG
[1] = test system: FXR:RXRa (NR concentration 270 nM, RXRa partner concentration 90 nM)
In short: (§1)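 For binding z-scores, the reference was random background probes on custom Agilent 4×180K protein-binding microarrays. These arrays were incubated 1 h with ligand-free nuclear receptor dimers in PBS pH 7.4, 2% milk, 0.02% Triton X-100, 1 mM DTT, 0.2 mg/mL BSA and 0.4 mg/ml salmon testes DNA. Fluorescence was scanned after antibody detection of each partner (one per run) and regression-normalized.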

[2] = test system: LXRa:RXRa (NR concentration 270 nM, RXRa partner concentration 90 nM)
In short: as §1

[3] = test system: LXRa homodimer (NR concentration 270 nM)
In short: as §1

[4] = test system: LXRb:RXRa (NR concentration 270 nM, RXRa partner concentration 90 nM)
In short: as §1

[5] = test system: LXRb homodimer (NR concentration 270 nM)
In short: as §1

[6] = test system: PPARa:RXRa (NR concentration 270 nM, RXRa partner concentration 90 nM)
In short: as §1

[7] = test system: PPARg:RXRa (NR concentration 180 nM, RXRa partner concentration 90 nM)
In short: as §1

[8] = test system: PPARg:RXRa 270nM:90nM, anti-RXR (NR concentration 270 nM, RXRa partner concentration 90 nM)
In short: as §1

[9] = test system: PPARg:RXRa 30nM:10nM, anti-RXR (NR concentration 30 nM, RXRa partner concentration 10 nM)
In short: as §1

[10] = test system: PPARg:RXRa 90nM:30nM, anti-RXR (NR concentration 90 nM, RXRa partner concentration 30 nM)
In short: as §1

| Sequence | PBM binding z-score [1] | PBM binding z-score [2] | PBM binding z-score [3] | PBM binding z-score [4] | PBM binding z-score [5] | PBM binding z-score [6] | PBM binding z-score [7] | PBM binding z-score [8] | PBM binding z-score [9] | PBM binding z-score [10] |
| --- | --- | --- | --- | --- | --- | --- | --- | --- | --- | --- |
| GATACAGGGTCAGGGCCAGAGTACGCGTATTGAT | 4.33 | 2.61 | -0.233 | 2.53 | -0.183 | 4.46 | 3.86 | 3.63 | 0.972 | 2.36 |
| CGAACTAGGGCAGAACAGGACAGTGAAGGATGAT | -0.103 | -0.326 | -0.302 | -0.521 | -0.666 | 1.4 | 2.24 | 1.47 | 0.448 | 0.819 |
| TCGAGTAGGTTACTCGGGGCATTCAGCCAACATA | 0.333 | 0.921 | -0.382 | 0.814 | -0.722 | 1.13 | 0.392 | 1.33 | 1.41 | 0.94 |
| AGTCAAAGTTCATCGAGGTAACGTAAGATATGCT | 6.65 | 6 | 4.5 | 3.72 | 1.07 | 5.27 | 6.71 | 6.39 | 3.74 | 5.59 |
| GATACAGGGTCAGCTAGAGACCAGAGTATGGAAA | 4.21 | 2.28 | -0.37 | 2.36 | -0.416 | 4.54 | 3.4 | 3.33 | 0.781 | 2.29 |
| CCTATTAGTTGACCATAAGGGAAACCGAAGCTCG | 0.0135 | 0.118 | 0.818 | 0.349 | 0.904 | 0.126 | 0.419 | 0.639 | 0.332 | 0.381 |
| CGAACTAGGTCAGAACAGGACGGTGAAGGATGAT | 0.947 | 0.319 | -0.295 | -0.0399 | -0.471 | 2.64 | 4.74 | 4.11 | 2.15 | 3.38 |
| CCAGGCAGGTGAAAGGTAACTCAGTCTGGTACGC | 0.326 | 0.496 | -0.353 | 0.47 | -0.921 | 3.13 | 5.95 | 6.52 | 4.44 | 7.19 |
| TGAAGGAGGTTATAAGATCAGGGAACGTTGCAAA | 0.559 | 0.855 | -0.0635 | 0.774 | -0.481 | 2.16 | 0.845 | 1.42 | 0.992 | 1.16 |
| CCTACCGGGCCAAAAAGGTCATTGATGCCGATAA | 3.51 | 4.28 | 3.75 | 4.21 | 0.286 | 4.55 | 1.69 | 3 | 0.292 | 1.97 |
| ATCTATAGGTAACAAGTTCAGTGAAAGAGAGGAC | 0.766 | 1.11 | 0.709 | 0.927 | 0.629 | 1.64 | 1.46 | 1.66 | 0.781 | 1.46 |
| CCTGCAAGGTCATGGTCAGCTAATCTACAGTATG | 6.95 | 5.02 | 0.64 | 4.16 | 0.00573 | 5.68 | 4.66 | 5.14 | 2.07 | 3.51 |
| TCTCGGAGGACACGAAAGCTCAGAGCTCGACATC | 0.278 | -0.178 | -0.494 | -0.291 | -1.33 | 0.0148 | 0.133 | 0.762 | 2.01 | 1.21 |
| CCTACTGGGCCAAGTTCATTGATCAGTCAAAGCA | 0.51 | 0.916 | 0.751 | 0.634 | -0.712 | 1.83 | 1.24 | 2.02 | 0.309 | 1.6 |
| GAGACAGGGTCAGCTAGAGGCCAGAGTATGGAAA | 4.45 | 2.53 | -0.421 | 2.21 | -1.18 | 4.46 | 2.91 | 2.82 | 0.35 | 1.21 |
| TCTTGTAGATCAATAGAGGTTTAGAAAGTGCGCT | 0.391 | 0.283 | -0.272 | 0.00462 | -0.299 | 0.237 | -0.452 | 1.23 | 2.5 | 1.69 |
| AGAATGAGGATACCAAAGATCAGGGAAACGCTTG | 0.11 | -0.468 | -0.437 | -0.336 | -0.365 | -0.155 | 0.826 | 0.344 | 0.225 | 0.512 |
| ATATGTTGGTTACATCCGGGTCATTCAGGCTATG | 1.39 | 1.84 | 0.976 | 2.03 | 1.13 | 2.43 | 1.07 | 1.17 | 0.492 | 0.873 |
| AGATGTAGGTTAGCTGGGGTCATTCAGACTAGGC | 4.46 | 5.57 | 2.58 | 4.53 | 1.17 | 4.85 | 5.03 | 4.61 | 2.17 | 3.72 |
| AGAATGAGGTTAAGATCAGAGAAACAGAATACAT | 2.3 | 2.12 | 0.0426 | 1.9 | -0.125 | 3.61 | 2.54 | 2.18 | 0.874 | 1.71 |
| TCTACCAGGCCAGAGGGTCACTCAAGAGGTACGG | 1.36 | 1.24 | -0.237 | 1.38 | -0.315 | 2.65 | 2.06 | 3.41 | 3.25 | 3.44 |
| GCGACTGGGGCAAAGCAGGTTACCAGAAGGTTGG | 0.766 | 0.129 | -0.462 | 0.0356 | -1.38 | 1.3 | 1.17 | 1.42 | -0.461 | 0.594 |
| GGAACGAGGGCAACTTGATAGCAGAGTTTGATGG | 0.815 | 0.375 | -0.472 | 0.468 | -0.203 | 1.53 | 1.63 | 1.28 | -0.0805 | 0.883 |
